# Activity calls are given as the source filed them. The call rests on the fitted dose curve; in most records, active means well fitted curve in the direction sought with a large enough effect; inconclusive means small, poorly fitted or top-dose-only effect, or another doubt; inactive means no such curve, though single readings can be large; an effect the other way counts as inactive or inconclusive.
# Test: qHTS for inhibitors of adenylyl cyclases using a fission yeast platform: a pilot screen against the NCATS LOPAC library (AID 1347410);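 further: plate controls were DMSO vehicle for no effect and DPI positive control for full effect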
# Conditions: S. pombe CHP2027, fbp1-GFP fluorescence, 18 h, yeast expressing mammalian AC9 and human GNAS; series mostly up to 57.5 µM; activity, positive = inhibition (GFP gain): at the top concentration
# Procedure, shortened: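 Read-out: fbp1-GFP fluorescence by laser scanning cytometry (488 nm laser), a gain of signal when AC/cAMP-PKA signalling is inhibited. Strain CHP2027 expressing AC9, GNAS and PDE4D2; compounds at up to 57 µM; 18 h, 30C.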
row,SMILES,"activity, positive = inhibition (GFP gain)"
1,N=C(N)SCCN,-0.438% (inactive)
2,Cn1cc(C(=O)OCC2CCN(CCNS(C)(=O)=O)CC2)c2ccccc21,-0.438% (inactive)
3,N[C@@H](CCC(=O)N[C@H](CSN=O)C(=O)NCC(=O)O)C(=O)O,0.109% (inactive)
4,CC[C@H](NC(=O)c1c(C)c(-c2ccccc2)nc2ccccc12)c1ccccc1,-0.438% (inactive)
5,c1ccc2c(c1)CCC[C@H]2Nc1nc2ccccc2[nH]1,-0.438% (inactive)
6,N[C@@H](CS(=O)O)C(=O)O,-0.438% (inactive)
7,NC(N)=N[C@@H](CCC(=O)O)C(=O)O,0.141% (inactive)
8,CNCCc1cnc(CCC(c2ccccc2)c2ccccc2)[nH]1,0.206% (inactive)
9,CN[C@H](CC(=O)O)C(=O)O,-0.438% (inactive)
10,CNc1ncnc2c1ncn2[C@H]1C[C@H](OP(=O)(O)O)[C@@H](COP(=O)(O)O)O1,0.0858% (inactive)
11,N=C(N)SCCc1cnc[nH]1,0.183% (inactive)
12,CN1CCCC1CCOC(C)(c1ccccc1)c1ccc(Cl)cc1 (stereo unspecified),-0.438% (inactive)
13,Oc1ccc(/C=C/c2ccc(/C=C/c3ccc(O)cc3)c(Br)c2)cc1,1.38% (inactive)
14,CCOC(=O)C12CC1/C(=N/O)c1ccccc1O2 (stereo unspecified),-0.438% (inactive)
15,N#CC(C#N)=C(N)/C(C#N)=C/c1ccc(O)cc1,0.253% (inactive)
16,NC(N)=NC(N)=Nc1cccc(Cl)c1,-0.438% (inactive)
17,CCCOC(=O)c1c(-c2ccccc2)nc(CC)c(C(=O)SCC)c1CCC,-0.438% (inactive)
18,CC1=C(/C=C/C(C)=C/C=C/C(C)=C\C(=O)O)C(C)(C)CCC1,-0.058% (inactive)
19,CCC(=O)N1CCN(C(=O)c2ccccc2)CC1,-0.438% (inactive)

row,SMILES,"activity, positive = inhibition (GFP gain)"
1,O=c1oc(Cl)c(Cl)c2ccccc12,-0.438% (inactive)
2,CC(N)=O,-0.438% (inactive)
3,C/C(=C\c1ccc(C(=O)O)cc1)c1ccc2c(c1)C(C)(C)CCC2(C)C,1.55% (inactive)
4,NCCS(=O)O,-0.438% (inactive)
5,CC1CCN=C(N)S1 (stereo unspecified),0.355% (inactive)
6,CSc1nc(N)c2ncn([C@@H]3O[C@H](COP(=O)(O)OP(=O)(O)O)C(O)[C@H]3O)c2n1 (stereo partly specified),0.197% (inactive)
7,CCN(c1nc(N)c(C(=O)N=C(N)N)nc1Cl)C(C)C,-0.438% (inactive)
8,CC(C)C[C@H](NC(=O)C1OC1C(=O)O)C(=O)NCCCCN=C(N)N (stereo partly specified),-0.438% (inactive)
9,CC(C)(C)NCC(O)COc1cccc2[nH]c(=O)[nH]c12 (stereo unspecified),0.118% (inactive)
10,C=C1C(=O)O[C@@H]2[C@H]3O[C@]3(C)CCC=C(C)CC[C@@H]12,-0.438% (inactive)
11,NCC(O)(CS(=O)(=O)O)c1ccc(Cl)cc1 (stereo unspecified),0.29% (inactive)
12,Cc1cc2c(cc1Cl)N(C(=O)Nc1ccnc3ccccc13)CC2,-0.0951% (inactive)
13,O=C(O)/C(=C/c1c(C(=O)O)[nH]c2cc(Cl)cc(Cl)c12)c1ccccc1,0.967% (inactive)
14,O=C(OCCN1CCOCC1)C1(c2ccccc2)CCCCC1,-0.438% (inactive)
15,CN(C)C(=O)/N=N/C(=O)N(C)C,-0.438% (inactive)
16,O=C1Cc2c([nH]c3ccc(Br)cc23)-c2ccccc2N1,0.114% (inactive)
17,COc1cc(C(O)CO)ccc1O (stereo unspecified),0.007% (inactive)
18,CC(N)(Cc1ccc(O)cc1)C(=O)O (stereo unspecified),2.36% (inactive)
19,O=C(O)CCC/C=C\C[C@@H]1[C@@H](/C=C/[C@H](O)C2Cc3ccccc3C2)[C@@H](F)C[C@@H]1O,-0.438% (inactive)

# Test: Validation qHTS assay for inhibitors of Activation Induced Cytidine Deaminase (AID): UDG Counterscreen signal (AID 1347427); further: 0% is about no effect
# Conditions: biochemical UDG counterscreen, fluorescence signal; series mostly up to 115 µM; activity, negative = inhibition: at the top concentration
# Procedure, shortened: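 Fluorescence at 560 nm excitation, 665 nm emission reports UDG signal after 250 mM NaOH (2x) addition and 30 min. Enzymes (AID 1 uM, UDG 2 U/mL, at 4/3x) preincubated 10 min with compound, then 4 h with 4x 250 nM DJC20/DJC23 substrate at room temperature.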
row,SMILES,"activity, negative = inhibition"
1,N=C(N)SCCN,4.81% (inactive)
2,Cn1cc(C(=O)OCC2CCN(CCNS(C)(=O)=O)CC2)c2ccccc21,11% (inactive)
3,N[C@@H](CCC(=O)N[C@H](CSN=O)C(=O)NCC(=O)O)C(=O)O,13.1% (inactive)
4,CC[C@H](NC(=O)c1c(C)c(-c2ccccc2)nc2ccccc12)c1ccccc1,1.3% (inactive)
5,c1ccc2c(c1)CCC[C@H]2Nc1nc2ccccc2[nH]1,-1.13% (inactive)
6,N[C@@H](CS(=O)O)C(=O)O,13.1% (inactive)
7,NC(N)=N[C@@H](CCC(=O)O)C(=O)O,8.05% (inactive)
8,CNCCc1cnc(CCC(c2ccccc2)c2ccccc2)[nH]1,9.23% (inactive)
9,CN[C@H](CC(=O)O)C(=O)O,6.71% (inactive)
10,CNc1ncnc2c1ncn2[C@H]1C[C@H](OP(=O)(O)O)[C@@H](COP(=O)(O)O)O1,15.7% (inactive)
11,N=C(N)SCCc1cnc[nH]1,7.65% (inactive)
12,CN1CCCC1CCOC(C)(c1ccccc1)c1ccc(Cl)cc1 (stereo unspecified),1.51% (inactive)
13,Oc1ccc(/C=C/c2ccc(/C=C/c3ccc(O)cc3)c(Br)c2)cc1,-8.29% (inactive)
14,CCOC(=O)C12CC1/C(=N/O)c1ccccc1O2 (stereo unspecified),6.56% (inactive)
15,N#CC(C#N)=C(N)/C(C#N)=C/c1ccc(O)cc1,11.3% (inactive)
16,NC(N)=NC(N)=Nc1cccc(Cl)c1,9.83% (inactive)
17,CCCOC(=O)c1c(-c2ccccc2)nc(CC)c(C(=O)SCC)c1CCC,-3.02% (inactive)
18,CC1=C(/C=C/C(C)=C/C=C/C(C)=C\C(=O)O)C(C)(C)CCC1,6.75% (inactive)
19,CCC(=O)N1CCN(C(=O)c2ccccc2)CC1,14.4% (inactive)

row,SMILES,"activity, negative = inhibition"
1,O=c1oc(Cl)c(Cl)c2ccccc12,9.39% (inactive)
2,CC(N)=O,5.6% (inactive)
3,C/C(=C\c1ccc(C(=O)O)cc1)c1ccc2c(c1)C(C)(C)CCC2(C)C,8.16% (inactive)
4,NCCS(=O)O,7.17% (inactive)
5,CC1CCN=C(N)S1 (stereo unspecified),9.01% (inactive)
6,CSc1nc(N)c2ncn([C@@H]3O[C@H](COP(=O)(O)OP(=O)(O)O)C(O)[C@H]3O)c2n1 (stereo partly specified),14.3% (inactive)
7,CCN(c1nc(N)c(C(=O)N=C(N)N)nc1Cl)C(C)C,11.1% (inactive)
8,CC(C)C[C@H](NC(=O)C1OC1C(=O)O)C(=O)NCCCCN=C(N)N (stereo partly specified),-7.3% (inactive)
9,CC(C)(C)NCC(O)COc1cccc2[nH]c(=O)[nH]c12 (stereo unspecified),4.7% (inactive)
10,C=C1C(=O)O[C@@H]2[C@H]3O[C@]3(C)CCC=C(C)CC[C@@H]12,5.61% (inactive)
11,NCC(O)(CS(=O)(=O)O)c1ccc(Cl)cc1 (stereo unspecified),2.68% (inactive)
12,Cc1cc2c(cc1Cl)N(C(=O)Nc1ccnc3ccccc13)CC2,4.23% (inactive)
13,O=C(O)/C(=C/c1c(C(=O)O)[nH]c2cc(Cl)cc(Cl)c12)c1ccccc1,7.82% (inactive)
14,O=C(OCCN1CCOCC1)C1(c2ccccc2)CCCCC1,12% (inactive)
15,CN(C)C(=O)/N=N/C(=O)N(C)C,4.07% (inactive)
16,O=C1Cc2c([nH]c3ccc(Br)cc23)-c2ccccc2N1,5.41% (inactive)
17,COc1cc(C(O)CO)ccc1O (stereo unspecified),10.2% (inactive)
18,CC(N)(Cc1ccc(O)cc1)C(=O)O (stereo unspecified),5.26% (inactive)
19,O=C(O)CCC/C=C\C[C@@H]1[C@@H](/C=C/[C@H](O)C2Cc3ccccc3C2)[C@@H](F)C[C@@H]1O,-1.03% (inactive)

# Reference: PubChem BioAssay (NCATS)
